# In PubChem BioAssay (NCATS):
# Records with an inconclusive call do not appear. Entries that show only a call come without a potency. Activity calls are given as the source filed them. The call rests on the fitted dose curve; in most records, active means well fitted inhibition curve with a large enough effect; inconclusive means small, poorly fitted or top-dose-only effect; inactive means flat fitted curve, though single readings scatter.
# Experiments:
# [1] = target: Glutathione peroxidase 1 (Homo sapiens) (UniProt P07203); test: Primary qHTS Assay for Inhibitors of Recombinant Selenoprotein Glutathione Peroxidase 1 (GPX1) (AID 1845191)
# Summary of the method: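 GR-coupled assay: compounds preincubated 30 min at room temperature with GPX1, then reaction started with CHP; final 10 nM GPX1, 1 mM GSH, 0.5 mM CHP, 0.5 mM NADPH, 100 nM GR, 0.01% BSA, pH 7.5 Tris buffer. NADPH fluorescence (340/450 nm) read at 0 and 15 min.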
# [2] = target: Phospholipid hydroperoxide glutathione peroxidase GPX4 (Homo sapiens) (UniProt P36969); test: Primary qHTS Assay for Inhibitors of Recombinant Selenoprotein Glutathione Peroxidase 4 (GPX4) (AID 1845192)
# Summary of the method: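 GR-coupled assay: recombinant GPX4 preincubated 30 min with compound at room temperature; final 200 nM GPX4, 1 mM GSH, 0.5 mM cumene hydroperoxide, 0.5 mM NADPH, 100 nM GR, 0.01% BSA, pH 7.5 Tris. NADPH fluorescence (340/450 nm) read at 0 and 15 min.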
# Further: nearly all actives have a fitted effect of over 65% in size.
# Potency means the concentration at half of the fitted maximal effect.
# Chain of Glutathione peroxidase 1 (Homo sapiens) (P07203 whole entry, looked up): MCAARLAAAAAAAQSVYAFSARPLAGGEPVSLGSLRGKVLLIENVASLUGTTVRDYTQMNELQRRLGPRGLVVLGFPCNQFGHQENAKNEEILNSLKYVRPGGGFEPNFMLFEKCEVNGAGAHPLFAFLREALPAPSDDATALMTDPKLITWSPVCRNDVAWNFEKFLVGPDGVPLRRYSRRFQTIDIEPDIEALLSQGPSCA
# Chain of Phospholipid hydroperoxide glutathione peroxidase GPX4 (Homo sapiens) (P36969 whole entry, looked up): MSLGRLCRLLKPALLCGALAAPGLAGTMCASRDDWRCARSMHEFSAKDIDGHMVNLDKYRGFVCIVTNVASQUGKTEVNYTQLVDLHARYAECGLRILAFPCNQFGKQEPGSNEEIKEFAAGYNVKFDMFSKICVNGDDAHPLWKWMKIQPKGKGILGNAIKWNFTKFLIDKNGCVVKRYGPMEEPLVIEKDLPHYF
Structure (SMILES),Potency [1],Potency [2],outcome [1],outcome [2]
CC(O)[C@H]1CC[C@H]2[C@@H]3CC[C@@H]4C[C@@H](O)CC[C@]4(C)[C@H]3CC[C@]12C (stereo partly specified),inactive,inactive,–,–
NCCCC[C@H](N)C(=O)O,–,–,inactive [at 0.4 µM],inactive [at 0.409 µM]
CC(C)(CO)[C@@H](O)C(=O)NCCC(=O)NCCSSCCNC(=O)CCNC(=O)[C@H](O)C(C)(C)CO,inactive,inactive,–,–
FC(F)(F)C(F)(F)C(F)(F)C(F)(F)C(F)(F)F,inactive,inactive,–,–
CC[C@H](CC[C@@H](C)[C@H]1CC[C@H]2[C@@H]3CC=C4C[C@@H](O)CC[C@]4(C)[C@H]3CC[C@]12C)C(C)C,inactive,inactive,–,–
NC(N)=NCC1COC2(CCCCC2)O1 (stereo unspecified),inactive,inactive,–,–
CO/N=C(\C(=O)N[C@@H]1C(=O)N2C(C(=O)O)=C(C[N+]3(C)CCCC3)CS[C@H]12)c1csc(N)n1,11.4 µM (active),17.8 µM (active),–,–
C[C@]12CCC(=O)C[C@@H]1CC[C@@H]1[C@@H]2CC[C@]2(C)C=CC[C@@H]12,inactive,inactive,–,–
C(=C\c1ccncc1)/c1ccccc1,inactive,inactive,–,–
C=C1CC[C@H](O)CC1=C/C=C1\CCC[C@]2(C)[C@@H]([C@H](C)CCCC(C)(C)O)CC[C@@H]12,inactive,14.1 µM (active),–,–
NC(=S)NS(=O)(=O)c1ccc(N)cc1,inactive,inactive,–,–
NC(=O)[C@H]1O[C@@H](O)[C@H](O)[C@@H](O)[C@@H]1O,inactive,inactive,–,–
COc1ccc(-c2noc(CC(=O)O)c2-c2ccc(OC)cc2)cc1,inactive,inactive,–,–
